# Source: PubChem BioAssay AID2685 (National Center for Advancing Translational Sciences (NCATS), 2010)
# Out of some 320,000 compounds screened, about 2,100 (0.66%) were called active. Another 53% or so got no clear call; they are omitted. The call rests on the fitted dose curve; in most records, active means well fitted inhibition curve with a large enough effect in the signal ratio, with a control signal flat (not every such curve was filed as active); inconclusive means small, poorly fitted or top-dose-only effect, or effect the other way, or a change in a side signal; inactive means flat fitted curve, though single readings scatter; the % refers to the signal ratio. The sample as a whole holds a higher share of actives than the screen did.
# Test: qHTS Assay for Lipid Storage Modulators in Drosophila S3 Cells;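 on cell number change: cells counted by Cell Tracker Red CMTPX staining in the red channel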
# Details: BODIPY lipid droplet fluorescence, 18-24 h, cells fed with added oleic acid; cell number change: measured here: cell count max response; series mostly up to 46.1 µM
# Source text: NIH Molecular Libraries Probe Production Centers Network [MLPCN] NIH Chemical Genomics Center [NCGC] MLPCN Grant: 1 R03 MH085686-01 Assay Submitter (PI): Beller, Mathias; Max-Planck-Institut fur Biophysikalische Chemie NCGC Assay Overview: Storing lipids as a reservoir for energy or the anabolism of elementary metabolites is a common feature of probably all cells and is conserved from bacteria to humans. The universal cellular lipid storage organelle is the so-called lipid storage droplet (LD). Although ubiquitous, LDs share a simple structure composed of a hydrophobic core that harbors the storage lipids, which is shielded by a droplet-specific phospholipid monolayer to which proteins are attached. The current model of LD biogenesis involves an incorporation of the lipid core into the membrane leaflets of the endoplasmic reticulum (ER) followed by a subsequent budding-like maturation of a LD, which ultimately pinches off. Once released, LD volume can increase by localized lipogenesis or fusion of existing droplet. Storage lipids are re-mobilized enzymatically by lipase activity. Lipase regulation in the adipocyte is heavily studied and involves multiple components including catecholamine signaling, the LD-associated proteins Perilipin and comparative gene identification (CGI-58) and at least two lipases named hormone sensitive lipase (HSL) and adipocyte triglyceride lipase (ATGL). LD regulation outside of the adipocyte is poorly understood and only few components are known. However, there is an urgent need to learn more about ectopic fat depots as mislocalized storage of lipids, for example in the liver or muscle, is an eminent health problem associated with insulin resistance or the metabolic syndrome. We developed a laser-scanning cytometer assay to enable 1,536-well screening and combined the results of the small molecules screen with an RNAi database based on lipid storage.
# Triacsin C (Sigma-Aldrich T-4540), an inhibitor of long-chain fatty acyl CoA synthetase that blocks synthesis of triglycerides, was used as a positive control for lipid under-storage. A total of 23 nL of compound solution of different concentrations were transferred to the assay plates using a Kalypsys pin tool equipped with a 1,536-pin array containing 10-nL slotted pins (FP1S10, 0.457-mm diameter, 50.8 mm long; V&P Scientific). One microliter of oleic acid (400 uM) was added, and the plate was lidded with stainless steel rubber gasket lined lids containing pinholes. […] Fluorescence was detected by excitation of the fluorophores with a 488-nm laser on an Acumen Explorer (TTP Lab Tech). The total intensity in channel 2 (500-530 nm) reflected lipid droplet accumulation. Cells were detected using channel 3 (575-640 nm) with 5-um width and 100-um depth filters. The ratio of the number of objects in PMT channel 2 over the number of objects in PMT channel 3 was also calculated. Percent activity was computed relative to an internal control (100% inhibited lipid droplet deposition due to the presence of 20 uM Triacsin C), which was added to 32 wells/plate.
# Potency means the concentration at half of the fitted maximal effect.
Structure (SMILES),Potency,cell number change [%]
CC1(C)COC(Nc2ccc(Cl)cc2)=N1,inactive,0.527
CCOC(=O)c1ccc(N=C(c2ccccc2)c2c(O)n(C)c(=O)n(C)c2=O)cc1,inactive,1.32
CCN1CCN(C(=O)Cc2ccccc2OC)CC1,inactive,5.49
Cc1cc(OC(C)C(=O)NCC(O)c2ccccc2)c2c3c(c(=O)oc2c1)CCC3 (configuration not stated),inactive,–
CCCCn1c(=O)c(C(=O)NCCc2ccccc2)c(O)c2ccccc21,inactive,-5.77
CN(C)C(=O)Nc1cccc(OC(=O)N(C)C)c1,32.6 µM (active),–
Cn1c(O)c(C=NC2CCN(Cc3ccccc3)CC2)c(=O)[nH]c1=O,inactive,-0.367
CCCCCCN=C(C)c1c(O)n(CCCC)c(=O)[nH]c1=O,inactive,0.489
Cn1c(=O)c2c(nc(N/N=C/c3c(O)n(-c4ccccc4)c(=S)[nH]c3=O)n2C)n(C)c1=O,inactive,0.523
COc1cccc(N(C(C)=O)C2=NCCCS2)c1,inactive,4.22
CCCCOC(=O)C1=C(N)OC2=C(C(=O)CCC2)[C@]12C(=O)N(C)c1ccccc12,5.17 µM (active),-3.29
CCC(CC)NCc1c[nH]c2ccccc12,inactive,-0.482
ClC(Cl)(Cl)c1ccccc1,0.58 µM (active),2.26
CCCCOC(=O)C1=C(N)OC2=C(C(=O)CC(C)(C)C2)[C@]12C(=O)N(C)c1ccccc12,inactive,-14.5
CCCCNC(=O)CN1C(=O)CN=C(c2ccccc2)c2ccccc21,inactive,20.3
O=C1CN=C(c2ccccc2)c2ccccc2N1Cc1ccc(C(F)(F)F)cc1,inactive,–
Cc1c(NC(NC(=O)CF)C(Cl)(Cl)Cl)c(=O)n(-c2ccccc2)n1C (configuration not stated),inactive,8.45
O=C1NC(=O)N(Cc2cccs2)C(=O)/C1=C/c1ccc(N2CCOCC2)cc1,inactive,-3.62
COc1cc(C=C2C(=O)NC(=O)NC2=O)cc(OC)c1OC,inactive,8.46
COc1ccc(C)cc1NC(=O)c1c(C)nn(Cc2ccccc2)c1Cl,inactive,-8.13
CCCCn1c(O)c(C(CC)=Nc2ccc(C(=O)O)cc2)c(=O)[nH]c1=O,inactive,5.66
CN1CCc2c([nH]c3ccccc23)C1,inactive,-7.02
COc1ccc(-n2c(O)c(C(C)=NCCN3CCNCC3)c(=O)[nH]c2=O)cc1,inactive,-2.05
Cc1ccsc1C(=O)C1CCCN(CCO)C1 (configuration not stated),inactive,-5.68
CN(C)C(=O)Oc1cccc(NC(=O)c2ccccc2C(F)(F)F)c1,inactive,-0.228
OC(c1ccccc1)(c1ccccc1)C1CCCN1 (configuration not stated),inactive,-1.52

Structure (SMILES),Potency,cell number change [%]
NC(=O)C1CCN(/C=C2\C(=O)NC(=O)N(Cc3ccco3)C2=O)CC1,inactive,6.38
O=C(COc1ccc(Cl)cc1)N(c1ccccc1Cl)C1CN2CCC1CC2 (configuration not stated),inactive,-2.19
COc1ccc(C(=O)C2CCCN(CCO)C2)c(C)c1 (configuration not stated),0.82 µM (active),-6.32
CN(C)C(=O)Oc1cccc(NC(=O)N2CCOCC2)c1,inactive,-25
Cc1cc(OCC(=O)NCC(O)c2ccccc2)c2c3c(c(=O)oc2c1)CCC3 (configuration not stated),20.6 µM (active),-16.3
Cc1nc2ccccc2c(=O)n1-c1ccc(Cl)c(Cl)c1,inactive,8.67
Cc1cc(O)c(CN2CC=C(c3ccccc3)CC2)cc1C(C)C,18.4 µM (active),–
COc1cc(/C=C2\C(=O)NC(=O)N(c3ccccc3)C2=O)cc(OC)c1OC,0.731 µM (active),–
CCN(CC)S(=O)(=O)c1cc(NC(=O)C(C)N2CC=C(c3ccccc3)CC2)ccc1C (configuration not stated),inactive,-3.32
Cc1ccc(C(=O)N/C(=C\Cl)P(=O)(c2ccccc2)c2ccccc2)cc1,inactive,0.754
O=P(O)(O)COc1ccccc1P(=O)(c1ccccc1)c1ccccc1,16.4 µM (active),–
COC(=O)C1=C(c2ccccc2OCc2ccccc2)C[C@@H]2CC[C@H]1N2C(=O)NCc1ccc(N(C)C)cc1,23.1 µM (active),-7.57
O=C(COc1ccccc1Cl)N1CCCC(N2CCN(c3ccc(F)cc3)CC2)C1 (configuration not stated),inactive,-2.12
CC(=O)N(C1=NCCCS1)c1ccc(Cl)cc1,inactive,-2.46
CC1(O)CCN2C(=O)CCc3cccc1c32 (configuration not stated),inactive,-14.6
CCOP(=O)(OCC)C(Cc1ccccc1)NC(C)=O (configuration not stated),inactive,6.58
CCCCCn1c(=O)c(C(=O)Nc2ncccc2C)c(O)c2ccccc21,inactive,-11.8
CCOC(=O)N(C)c1ccc(C(O)(C(=O)OC)C(F)(F)F)cc1 (configuration not stated),inactive,10.8
CC(C)C12CN3CCN(CC(C3)/C1=N\O)C2,6.51 µM (active),-1.85
COC(=O)C1=C(c2ccc(-c3ccccc3)c(F)c2)C[C@@H]2CC[C@H]1N2C(=O)NCC1CC1,inactive,-12.8
COc1ccccc1CNCCc1ccc(F)cc1,inactive,-5.32
C=C(COC(C)=O)CC1CC(O)[C@]2(C)OC3CC4OC5C[C@]6(C)O[C@]7(C)CCC8OC9C[C@]%10(C)OC%11C(C)=CC(=O)OC%11CC%10OC9C[C@@H](C)C8OC7CC6O[C@]5(C)C/C=C\C4OC3CC2O1 (some centres not stated),inactive,–
CC(C)(C)N(NC(=O)c1ccccc1)C(=O)c1ccccc1,inactive,1.15
COC(=O)C1=C(c2ccccc2OCc2ccccc2)C[C@@H]2CC[C@H]1N2C(=O)NCc1ccccc1,inactive,-13.3
COc1ccc(CC(C)NC2CCCCCC2)cc1 (configuration not stated),inactive,-21
Cn1c(O)c(/C=C2\C=c3ccccc3=NC2=O)c(=O)n(C)c1=O,inactive,5.41
